# In PubChem BioAssay AID1159580 (chemical genetic matrix, 2015):
# Hit rate of the full screen: of about 5,500 compounds, about 2,000 (36%) were called active. Inconclusive results (about 18%) are left out. This is one part of the list. A number with no mark means an inactive call. Rule as the data show it: active = normalized growth mostly below about 0.91 (no sharp cut-off); inconclusive = no clear call, values can overlap the other calls; inactive = mostly above about 0.92.
# Assay: chemical genetic growth profiling, strain panel (AID 1159580);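 also: tested at 20 µM; growth read once vehicle control cultures reached saturation at 30 °C; 1 = growth at the plate median or of vehicle wells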
# Conditions: S. cerevisiae deletion strains, growth OD
compound,measurement,setting,value
CCC1CCC(C)N(C(=S)Nc2ccc(Br)cc2C)C1 (stereo unspecified),normalized growth,"locus YAR019C, strain CDC15, stronger effect = lower value",0.965
same,normalized growth,"locus YBL105C, strain PKC1, stronger effect = lower value",0.976
same,normalized growth,"locus YBR135W, strain CKS1, stronger effect = lower value",0.955
same,normalized growth,"locus YBR136W, strain MEC1, stronger effect = lower value",0.971
same,normalized growth,"locus YBR160W, strain CDC28, stronger effect = lower value",0.953
same,normalized growth,"locus YDL017W, strain CDC7, stronger effect = lower value",0.966
same,normalized growth,"locus YDL028C, strain MPS1, stronger effect = lower value",0.961
same,normalized growth,"locus YDL101C, strain DUN1, stronger effect = lower value",0.958
same,normalized growth,"locus YDL108W, strain KIN28, stronger effect = lower value",0.96
same,normalized growth,"locus YDL132W, strain cdc53, stronger effect = lower value",0.956
same,normalized growth,"locus YDL214C, strain PRR2, stronger effect = lower value",0.987
same,normalized growth,"locus YDR052C, strain DBF4, stronger effect = lower value",0.969
same,normalized growth,"locus YDR054C, strain cdc34, stronger effect = lower value",0.953
same,normalized growth,"locus YDR226W, strain ADK1, stronger effect = lower value",0.963
same,normalized growth,"locus YDR477W, strain SNF1, stronger effect = lower value",0.955
same,normalized growth,"locus YER123W, strain YCK3, stronger effect = lower value",0.936
same,normalized growth,"locus YER133W, strain GLC7, stronger effect = lower value",0.961
same,normalized growth,"locus YFL009W, strain cdc4, stronger effect = lower value",0.956
same,normalized growth,"locus YFL029C, strain CAK1, stronger effect = lower value",0.963
same,normalized growth,"locus YFR003C, strain YPI1, stronger effect = lower value",0.978
same,normalized growth,"locus YFR019W, strain FAB1, stronger effect = lower value",0.995
same,normalized growth,"locus YFR028C, strain CDC14, stronger effect = lower value",0.967
same,normalized growth,"locus YGR040W, strain KSS1, stronger effect = lower value",0.963
same,normalized growth,"locus YGR052W, strain FMP48, stronger effect = lower value",1.11
same,normalized growth,"locus YGR092W, strain DBF2, stronger effect = lower value",0.964
same,normalized growth,"locus YHR030C, strain SLT2, stronger effect = lower value",0.84 (active)
same,normalized growth,"locus YHR079C, strain IRE1, stronger effect = lower value",0.979
same,normalized growth,"locus YHR082C, strain KSP1, stronger effect = lower value",1.05
same,normalized growth,"locus YHR205W, strain SCH9, stronger effect = lower value",0.993
same,normalized growth,"locus YIL147C, strain SLN1, stronger effect = lower value",0.968
same,normalized growth,"locus YJL095W, strain BCK1, stronger effect = lower value",0.913
same,normalized growth,"locus YJL128C, strain PBS2, stronger effect = lower value",0.927
same,normalized growth,"locus YJL157C, strain FAR1, stronger effect = lower value",0.986
same,normalized growth,"locus YJR016C, strain ILV3, stronger effect = lower value",0.964
same,normalized growth,"locus YJR066W, strain TOR1 (second series), stronger effect = lower value",1.01
same,normalized growth,"locus YJR066W, strain TOR1, stronger effect = lower value",0.987
same,normalized growth,"locus YKL048C, strain ELM1, stronger effect = lower value",0.956
same,normalized growth,"locus YKL067W, strain YNK1, stronger effect = lower value",1
same,normalized growth,"locus YKL101W, strain HSL1, stronger effect = lower value",0.95
same,normalized growth,"locus YKL193C, strain SDS22, stronger effect = lower value",0.951
same,normalized growth,"locus YKL203C, strain TOR2, stronger effect = lower value",1.05
same,normalized growth,"locus YLR113W, strain HOG1, stronger effect = lower value",0.924
same,normalized growth,"locus YLR133W, strain CKI1, stronger effect = lower value",0.98
same,normalized growth,"locus YLR403W, strain SFP1, stronger effect = lower value",0.992
same,normalized growth,"locus YML070W, strain DAK1, stronger effect = lower value",0.958
same,normalized growth,"locus YMR001C, strain CDC5, stronger effect = lower value",0.961
same,normalized growth,"locus YMR205C, strain PFK2 (second series), stronger effect = lower value",0.973
same,normalized growth,"locus YMR277W, strain FCP1, stronger effect = lower value",0.962
same,normalized growth,"locus YNL006W, strain LST8, stronger effect = lower value",0.966
same,normalized growth,"locus YNL020C, strain ARK1, stronger effect = lower value",0.974
same,normalized growth,"locus YNL161W, strain CBK1, stronger effect = lower value",0.948
same,normalized growth,"locus YNL183C, strain NPR1, stronger effect = lower value",0.967
same,normalized growth,"locus YNL207W, strain RIO2, stronger effect = lower value",0.957
same,normalized growth,"locus YNL222W, strain SSU72, stronger effect = lower value",0.963
same,normalized growth,"locus YNL307C, strain MCK1 (second series), stronger effect = lower value",0.948
same,normalized growth,"locus YOL078W, strain AVO1, stronger effect = lower value",0.959
same,normalized growth,"locus YOL136C, strain PFK27, stronger effect = lower value",0.964
same,normalized growth,"locus YOR061W, strain CKA2, stronger effect = lower value",0.948
same,normalized growth,"locus YOR119C, strain RIO1, stronger effect = lower value",1.08
same,normalized growth,"locus YOR231W, strain MKK1, stronger effect = lower value",0.957
same,normalized growth,"locus YOR329C, strain SCD5, stronger effect = lower value",0.968
same,normalized growth,"locus YPL031C, strain PHO85, stronger effect = lower value",0.968
same,normalized growth,"locus YPL153C, strain RAD53, stronger effect = lower value",0.955
same,normalized growth,"locus YPL204W, strain HRR25, stronger effect = lower value",0.969
same,normalized growth,"locus YPL209C, strain IPL1, stronger effect = lower value",0.967
same,normalized growth,"locus YPL256C, strain CLN2, stronger effect = lower value",0.906
same,normalized growth,"locus YPR025C, strain CCL1, stronger effect = lower value",0.959
same,normalized growth,"locus YPR106W, strain ISR1, stronger effect = lower value",0.978
same,normalized growth,"locus YPR111W, strain DBF20, stronger effect = lower value",0.979
same,normalized growth,"strain NNK1, stronger effect = lower value",0.962
same,normalized growth,"strain TSCII, stronger effect = lower value",0.95
